Among all 51,000 compounds or so, about 600 (1.2%) were called active. Roughly 2% stayed inconclusive and do not appear here. Shown is part of a subset that was picked to be rich in actives. Values without a mark were called inactive. Rule as the data show it: active = potency below about 11 µM; inconclusive = mostly about 12 µM to 25 µM; inactive = weaker than that;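 the screen sought inhibitors and activators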.
Potency is read from the fitted curve at half-maximal effect.

The test concerns pyruvate kinase (Bacillus stearothermophilus). Briefly: Pyruvate Kinase. Particulars: purified pyruvate kinase, luminescence ATP production; ribose 5-phosphate activator present at AC10. On the procedure:
Pyruvate kinase (partially purified from Bacillus stearothermophilus) was assayed for its ability to generate ATP from ADP using phosphoenolpyruvate (PEP) as a substrate. ATP generation was detected in a coupled reaction by luciferase-mediated luminescence, an ATP-dependent process. Pyruvate kinase substrates, PEP and ADP, were present in the assay at Km and […]-fold below Km respectively. The enzyme was assayed at an intermediate level of activity to screen for inhibitors and activators. In addition, ribose 5 phosphate, a positive modulator of pyruvate kinase, was included in the assay at AC10 in order to identify possible potentiators.
NCGC Assay Protocol Summary:
Three uL of substrate mix (final concentration, 50 mM imidazole pH 7.2, 50 mM KCl, 7 mM MgCl2, 2 mM PEP, 0.1 mM ADP, 0.7 nM ribose 5 phosphate, 0.01% Tween 20, 0.05% BSA) was dispensed into 1536 well plates. 23 nL of compound were delivered by a pin tool and 1 uL of enzyme mix (final concentration, 10 nM pyruvate kinase, 50 mM imidazole pH 7.2, 0.05% BSA) was added. After centrifugation at 1000 rpm for less than a minute, plates were incubated at room temperature for 2 hours. Three uL of detection and kinase stop mix (PKLight, Cambrex) was added, the plates centrifuged, and luminescence read by a ViewLux (Perkin Elmer) at 5 second exposure/plate. Data were normalized to the controls for AC100 stimulation (5 uM ribose 5 phosphate) and to AC100 inhibition (110 uM luteolin).
Regarding `O=C(NCc1cn2ccsc2n1)Nc1ccc(Cl)cc1`, the Potency was more than 57 µM.
In the case of `COc1c(F)c(F)c(-c2csc(N)n2)c(F)c1F`, the Potency was more than 57 µM.
Under `COc1ccc2oc(C)c(NC(C)=O)c2c1` stands more than 57 µM; under `N#Cc1c2c(c(-c3ccccc3)[nH]c1=O)CCCC2`, more than 25.6 µM.
In the case of `O=S(=O)(/C=C/c1ccccc1)NCCc1ccccn1`, the Potency is more than 57 µM.
Take `O=C(CN1C(=O)COc2ccccc21)NCCN1CCc2ccccc2C1`: the Potency is more than 57 µM.
In the case of `Fc1ccc2[nH]c3c(N4CCN(Cc5ccc6c(c5)OCO6)CC4)ncnc3c2c1`, the Potency was more than 25.6 µM.
Take `COc1ccc(CNC(=O)c2c(C)cc(=O)oc2C)cc1OC`: the Potency is more than 25.6 µM.
As for `CCOC(=O)N1CCC(NC(=O)c2ccc3nc(N4CCOCC4)sc3c2)CC1`, the figure is more than 57 µM.
Turning to `CCCCOc1ccc(C(C)(O)CCN2CCOCC2)cc1` (stereo not drawn), the Potency was more than 57 µM.
`CC(C)OC(=O)c1cc(NC(=O)C2C3CCC(O3)C2C(=O)O)cc(C(=O)OC(C)C)c1` (stereo not drawn): the Potency is 6.13 µM (active).
Regarding `CNC(=O)C1CC(=O)N(Cc2ccc3c(c2)OCO3)C(=Nc2ccc(F)cc2)S1` (stereo not drawn), the Potency is more than 57 µM.
For the compound `CCn1c(=N)n(CC(=O)c2cccc(OC)c2)c2ccccc21`, the Potency was 38.1 µM.
As for `CN(C)CCCNc1c2c(c(C#N)c3nc4ccccc4n13)CCC2`, the Potency is more than 57 µM.
As for `COc1cccc(N2CC(C(=O)Nc3c(C)cccc3C)CC2=O)c1` (stereo not drawn), the figure is more than 57 µM.
Turning to `Cc1cc(C)n(C(=O)c2ccc(C)c(S(=O)(=O)N3CCOCC3)c2)n1`, the Potency was more than 57 µM.
On to `CCc1ccc2oc(-c3ccc(N)cc3)nc2c1`, for which the Potency was 2.06 µM (active).
On to `CC(C(=O)Nc1ccccc1-c1ccccc1)N1CCOCC1` (stereo not drawn), for which the Potency was more than 57 µM.
Take `FC(F)(F)c1nnc2sc(-c3ccco3)nn12`: the Potency was more than 57 µM.
As for `Cn1c(/C(C#N)=C2/CCCCCN2)nc2ccccc21`, the figure is more than 57 µM; as for `Cc1cc(C(=O)COC(=O)CCCN2C(=O)c3ccccc3C2=O)c(C)n1C`, more than 57 µM.
For `CCCc1nnc(NC(=O)c2cc(OC)cc(OC)c2)s1`, the Potency is more than 57 µM.
`COc1ccc(S(=O)(=O)N(CCCN2CCCC2=O)Cc2cc3c(C)ccc(C)c3[nH]c2=O)cc1`: the Potency was more than 57 µM.
For `CCCCC(CC)C(=O)Nc1ccc(Cl)cn1` (stereo not drawn), the Potency was more than 57 µM.
Under `Cc1nc(SCC(=O)Nc2cc(C)on2)c2c(C)c(C)sc2n1` stands more than 57 µM; under `O=C(Nc1ccc(Oc2ccccc2)cc1)c1ccco1`, 51.8 µM.
With `CSc1nc(O)c(Cc2ccccc2)c(=O)[nH]1`, the Potency is more than 25.6 µM.
Regarding `COc1ccc(N=Cc2c(O)[nH]c3ccccc23)cc1OC`, the Potency is 4.61 µM (active).
Regarding `Cn1nnnc1SCc1cc(=O)[nH]c2ccccc12`, the Potency was more than 57 µM.
As to `CC1CCCCN1CC(=O)NCc1ccc2c(c1)OCO2` (stereo not drawn), the Potency is more than 57 µM.
`O=C(CN1CCN(C(=O)c2cccc(F)c2)CC1)Nc1ccccc1F`: the Potency was more than 57 µM.
For `COc1ccccc1Cc1nc(-c2ccc(C)cc2)no1`, the Potency was more than 57 µM.
With `Cc1nc(-c2ccc(NC(=O)c3cccs3)cc2)cs1`, the Potency is 2.04 µM (active).
Consider `CC(C)(C)NC(=O)NC(=O)COC(=O)Cn1c(C(F)(F)F)nc2ccccc21`, for which the Potency is more than 57 µM.
Consider `N#Cc1nc(COc2ccc(-c3ccccc3)cc2)oc1NCc1cccnc1`, for which the Potency is more than 57 µM.
As for `CCN(CC)CCCN1C(=O)C(=O)/C(=C(/O)c2c(C)nc3ccccn23)C1c1ccc(C)o1` (stereo not drawn), the figure is more than 57 µM; as for `CC(C)OC(=O)C(C#N)c1nc2ccccc2nc1N1CCN(Cc2ccc3c(c2)OCO3)CC1` (stereo not drawn), more than 25.6 µM.
Under `CCN(CC)C(=O)CSc1nnc(-c2ccc(S(=O)(=O)NCc3ccccc3Cl)cc2)o1` stands more than 57 µM; under `O=C(CN1CCN(C2CCCCC2)CC1)Nc1ccccc1N1CCCCC1`, more than 57 µM; under `CC(Oc1ccc(Cl)cc1)C(=O)Nc1ncccn1` (stereo not drawn), more than 57 µM.
As to `COc1cccc(NC(=O)c2ccccc2SC)c1`, the Potency was more than 57 µM.
For `CCN(CC)S(=O)(=O)c1cccc(C(=O)NCC(=O)OCC(=O)NCc2ccccc2)c1`, the Potency was more than 57 µM.
With `CCCC(=O)Nc1cccc(-c2cn3ccsc3n2)c1`, the Potency is 49.6 µM.
On to `N#CC1=C(N)C(C#N)(C#N)[C@H](c2ccsc2)[C@H]2COCC=C12`, for which the Potency is more than 57 µM.
Turning to `COCCCNC(=O)CSc1nc2ccc(N3CCOCC3)cc2c(=O)n1CCc1ccccc1`, the Potency is more than 57 µM.
Consider `O=C(O)c1ccc(NC(=O)c2cccs2)cc1`, for which the Potency was more than 57 µM.
For `O=C(C1CCCO1)N1CCC(c2nc3ccccc3[nH]2)CC1` (stereo not drawn), the Potency was more than 57 µM.
`O=C(Nc1ccc(NC(=O)c2cccs2)cn1)c1ccco1`: the Potency is 7.2 µM (active).
For the compound `O=c1[nH]c(=O)n(Cc2ccco2)c2c1C(C(F)(F)F)(C(F)(F)F)N=C(c1ccco1)N2`, the Potency is more than 25.6 µM.
For the compound `CCOc1cc(C(=O)Nc2ncccn2)cc(OCC)c1OCC`, the Potency was more than 57 µM.
For `Cc1ccc2nc(-c3ccc(SCC(=O)Nc4cc(C)on4)nc3)[nH]c2c1`, the Potency was 2.74 µM (active).
Turning to `c1ccc(-n2ncc3c2ncn2c(C4CCCCC4)nnc32)cc1`, the Potency is more than 57 µM.
As for `CCOC(=O)CSC1=C(C#N)C(c2ccco2)C(C(=O)OCc2ccccc2)=C(C)N1` (stereo not drawn), the Potency was more than 57 µM.
As for `O=c1oc2cc(O)ccc2cc1-c1ccc(F)cc1`, the Potency is more than 57 µM.
On to `Cc1nnc(NC2=NCCCCC2)o1`, for which the Potency is more than 57 µM.
For `O=C(c1cccs1)N1CCC(c2nc3ccccc3s2)CC1`, the Potency was more than 57 µM.
In the case of `Cc1cc(=O)oc(C)c1C(=O)Nc1cnc2ccccc2c1`, the Potency is more than 57 µM.
As to `Cn1c(=O)c(=O)n(C)c2cc(S(=O)(=O)NCCc3ccccc3)ccc21`, the Potency is more than 57 µM.
As to `COc1ccc(-c2cn3ccsc3n2)cc1`, the Potency was 4.01 µM (active).
As to `O=c1c(F)cn(C2CCCO2)c(=O)n1Cc1ccccc1Cl` (stereo not drawn), the Potency is more than 25.6 µM.
As to `CC(C)(C)NC(=O)C(c1ccco1)N(Cc1ccc2c(c1)OCO2)C(=O)Cn1nnc2ccccc21` (stereo not drawn), the Potency was more than 57 µM.
As for `CN(C)c1nc(N)nc(CSc2nnnn2-c2cccc3ccccc23)n1`, the figure is 1.57 µM (active); as for `O=S(=O)(N1CCOCC1)N1CCN(c2ccccc2F)CC1`, more than 57 µM.

For the origin of these results see PubChem BioAssay AID361 (National Center for Advancing Translational Sciences (NCATS), 2006).
